# A selection: hits, their analogues and other compounds. The true share with any hit is near 2.2%.
# SMARCA2 act – SMARCA2 function activation, primary screen; MG213 cells, MMTV-luciferase reporter, dexamethasone, overnight; activation, % at 9.1 µM; 370,000 tested, 1% active; in the data active = activation above about 7.8%;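 note: 0% = vehicle wells and 100% = reference activator wells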
# GalR3 antagonist – human GalR3 antagonism | HEK293 GalR3-CNG cAMP membrane potential fluorescence; galR3 body fused to GalR1 C-terminus | inhibition, % at 3 µM | 360,000 tested, 0.44% active | AID 651719;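 active = inhibition above the screen-wide average plus 3 SD, cut at about 13% in these data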;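 note: forskolin and galanin both at EC90 stimulate the cells; cAMP rise reported by CNG channel membrane potential dye signal; 0% = forskolin plus galanin with DMSO and 100% = forskolin alone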
# Target sequence (O60755 1-299 limits assumed): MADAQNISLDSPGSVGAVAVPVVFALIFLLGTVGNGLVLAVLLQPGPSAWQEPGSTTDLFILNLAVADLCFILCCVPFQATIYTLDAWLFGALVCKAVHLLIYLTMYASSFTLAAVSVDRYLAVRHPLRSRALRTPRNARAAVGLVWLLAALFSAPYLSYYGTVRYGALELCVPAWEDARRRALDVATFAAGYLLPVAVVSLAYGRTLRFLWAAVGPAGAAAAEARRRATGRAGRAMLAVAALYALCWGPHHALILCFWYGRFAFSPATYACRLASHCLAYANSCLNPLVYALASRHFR
# Hsp70 act – transcriptional activators of Hsp70; HeLa Hsp70 promoter luciferase reporter, luminescence; scaled: vehicle 0, proteasome-inhibitor control 100%; activation, % at 10 µM; 200,000 tested, 0.04% active; AID 1203;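 active = activation above the mean across all tested compounds plus 3 SD, cutoff set per campaign, cut at about 5.5% in these data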;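 note: 100% = MG132 at 30 µM as the positive control and 0% = DMSO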
# GAA850 FXN act – frataxin GAA850 promoter activation; 360,000 tested, 0.56% active; activation, % at 6 µM; HEK293 lucGAA850 FXN promoter luciferase reporter, 24 h; percent of 10 µM SAHA response; AID 540364;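 active = activation above the average of all compounds screened plus 3 SD, cutoff fixed separately per campaign, cut at about 7.5% in these data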;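 note: 0% = DMSO wells and 100% = 10 µM SAHA wells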
# HIF act – HIF pathway transcriptional activation; 300,000 tested, 0.32% active; U2OS HRE-luciferase reporter, luminescence; normalized: DMSO 0%, desferrioxamine 100%; activation, % at 7.5 µM (by protocol);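 active = mean activation of at least 10% of the iron chelator positive control signal, with at least half of replicates also reaching 10%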
# Hsp70 act DR – activates Hsp70 transcription in dose response; 70 tested, 10% active; HeLa hsp70.1pr-luc reporter, luciferase luminescence; calls only at 99 µM; shares compounds with Hsp70 act;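 active = over 50% activation at some tested dose; inactive = under 50% activation at every tested dose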
# * hit, by the source's call; i = inactive; · = no result shown; + = active, no number.
SMILES,SMARCA2 act,GalR3 antagonist,Hsp70 act,GAA850 FXN act,HIF act,others
Cc1[nH]c2ccc(-c3nnc(SCC(=O)c4ccc(F)cc4)o3)cc2c1C,12*,-1,0,0,0,
CC(C)(C)c1ccc(-c2nnc(SCC(=O)Nc3ccc(S(=O)(=O)Nc4nccs4)cc3)n2-c2ccc(Cl)cc2)cc1,1,·,·,·,·,
Cc1cccc(-c2noc(CCCC(=O)N3CCOCC3)n2)c1,-2,-3,15*,1,0,Hsp70 act DR=i
O=C(Nc1ccccc1)Nc1nc2ncccn2c1-c1ccc(C(F)(F)F)cc1,-2,·,·,·,·,
Cc1ccc(-c2nc(NC(=O)c3nn(C)cc3[N+](=O)[O-])sc2C)cc1C,-10,-3,14*,0,-4,Hsp70 act DR=i
CCOC(=O)C1(C/C(C)=N/NC(N)=O)CC(C)OC1=O (stereo not given),0,-1,5.7*,-4,-1,Hsp70 act DR=i
COC(=O)[C@@]12CCCCC3=C1N(CCC3)C(=O)[C@H]2CC(=O)NCC12CC3CC(CC(C3)C1)C2,-2,·,·,·,·,
O=C(N/N=C/c1cc2cc3c(cc2nc1Cl)OCO3)c1ccncc1,5,5,·,-2,345*,
COc1cc(/C=C(/C#N)c2nc3ccccc3[nH]2)ccc1OCC(=O)Nc1ccccc1C,-2,0,0,-13,·,
c1ccc(CCNc2ncnc3sccc23)nc1,-1,-2,2,-1,2,
O=C1C=CC(O)(c2cc(=O)c3c(O)cc(O)cc3o2)C=C1,-7,-5,25*,-11,-3,Hsp70 act DR=+
COc1cc2c(cc1NC(=O)CSc1nnc(-c3ccccc3F)n1-c1ccc(C)cc1)oc1ccccc12,-3,·,·,·,·,
COc1nc(OC)nc(N2CCC(C(=O)NCc3cccc(OC)c3OC)CC2)n1,8,·,·,·,·,
CCOC(=O)c1c(C)[nH]c(C(=O)N/N=C\c2ccccc2O)c1C,-2,-1,0,-13,57*,
CS(=O)(=O)N1CCN(c2ccc(NC(=O)c3ccc([N+](=O)[O-])o3)cc2)CC1,2,-6,8.1*,6,-4,Hsp70 act DR=i
O=C(Nc1ccc(F)cc1)OCc1cn(Cc2ccccc2C(F)(F)F)nn1,-2,·,·,·,·,
COc1ccc(O)c(/C=N/NC(=O)c2cccc(N3CCCC3=O)c2)c1,-3,-4,·,-2,7,
CCN1C(=O)[C@H]2[C@@H](c3ccc(C)cc3)N3C(=O)N(c4cccc(Cl)c4)C(=O)[C@@]3(C)[C@H]2C1=O,0,-6,·,0,·,
CC(=O)/C=C\c1ccccc1OC(=O)c1cc2ccccc2oc1=O,3,-5,·,4,-2,
COC(=O)Nc1ccc(S(=O)(=O)N(C)C)cc1,2,-4,0,6,29*,
O=C(CSc1nnc(-c2ccccc2Cl)o1)N1CCOCC1,5,-4,·,6,14*,
COc1cccc(/C=N\NC(=O)Cn2nnc3ccccc32)c1O,-5,-4,0,0,16*,
COC(=O)c1ccc(CSc2nc3c(c(=O)n2-c2ccc(F)cc2)SCC3)o1,-2,-5,0,5,11*,
Cc1ccc(NC(=O)N2CCC(NC(=O)c3cccc(C)c3)CC2)cc1,-1,-4,·,3,150*,
COc1ccc(NC(=O)/C(Cl)=C(/Cl)S(=O)Cc2ccccc2Cl)cn1 (stereo not given),·,·,37*,·,·,Hsp70 act DR=i
SMILES,SMARCA2 act,GalR3 antagonist,Hsp70 act,GAA850 FXN act,HIF act,others
CC(C)(C)c1ccc(-n2nc(C#N)c(Cl)cc2=O)cc1,-9,-9,16*,-8,-3,Hsp70 act DR=i
Cn1c(=O)c2[nH]c(SCC(=O)N3CCN(c4cccc(C(F)(F)F)c4)CC3)nc2n(C)c1=O,-1,·,·,·,·,
CC[C@@H](CCCCCCCn1ccc2ccccc21)CCC(=O)N(c1ccccc1)c1ccccc1,-2,·,·,·,·,
Cc1c(O)ccc(C(=O)CN2CCN(Cc3ccc4c(c3)OCO4)CC2)c1O,-3,-1,79*,0,1,Hsp70 act DR=i
C=C1C(=O)[C@]23C[C@H]1CCC2[C@@]1(C)C(C[C@@H]3O)[C@](C)(C(=O)OC)CC[C@@H]1OC(C)=O (stereo not given in full),-11,10,·,·,·,
CCn1c(NC(=O)c2ccco2)c(-c2ccccc2Cl)c(=O)c2ccccc21,8.0*,-2,0,-1,0,
CCN(CC)c1ccc(/C=N/NC(=O)c2cccc(S(=O)(=O)N3CCOCC3)c2)c(O)c1,-3,-3,-1,-8,102*,
C[C@@H]1O[C@@H](n2c3ccc(Cl)cc3c3ccc4c5cc(Cl)ccc5[nH]c4c32)[C@H](O)[C@H](O)[C@H]1O,-4,·,·,·,·,
CC1C/C(=C/c2ccncc2)C(=O)/C(=C/c2ccncc2)C1 (stereo not given),-10,-9,178*,-17,-4,Hsp70 act DR=+
O=c1c(Br)c(Br)cnn1-c1ccccc1,-10,0,7.4*,-9,·,Hsp70 act DR=i
CCn1c(=O)c([N+](=O)[O-])c(NCCc2ccccc2)c2ccccc21,·,·,0,-1,-1,
O=C(N/N=C/c1ccsc1)c1ccccn1,2,-5,0,6,3,
COc1cc(NC(=O)c2ccccc2)c(C)cc1NC(=O)CSc1nnc(-c2cnccn2)n1-c1ccc(C)cc1,-4,·,·,·,·,
CCC1CCCCN1CCCNC(=O)c1ccc2nc(N3CCCCC3)sc2c1 (stereo not given),3,-3,·,2,2,
Cc1nc(N=C(N)N)nc2ccccc12,1,-5,0,2,0,
CCN1C/C(=C/c2ccc(OC)c(O)c2)C(=O)/C(=C/c2ccc(OC)c(O)c2)C1,1,-9,644*,3,-7,Hsp70 act DR=+
CCc1ccc(CCNC(=O)OC2CC3CC2[C@H]2CCCCN2[C@H]3Cc2ccccc2)cc1 (stereo not given in full),-3,·,·,·,·,
CC[n+]1c(/C=C2\Sc3ccccc3N2C)ccc2cccc(C)c21,-10,9,8.9*,-9,-7,Hsp70 act DR=i
CC(C)OCCCNC(=O)CN1C(=O)CC(C)(C)S(=O)(=O)c2ccccc21,-1,1,0,0,0,
CCN(CC(=O)NCCCN1CCOCC1)S(=O)(=O)c1ccc(Cl)cc1,-3,-2,·,-1,0,
O=C(NCc1ccccc1)[C@@H]1CCCN1C(=O)[C@H]1CCCN1C(=O)c1ccc(F)cc1F,0,-3,·,·,·,
O=C(Oc1ccc(F)cc1C(=O)/C=C/c1cccs1)c1cccc([N+](=O)[O-])c1,5,3,12*,6,1,Hsp70 act DR=i
Cn1cccc1CC(=O)NNC(=S)Nc1ccc(Cl)cc1,-1,-1,0,2,0,
CCOc1ccc(N(CC(=O)Nc2c(C)n(C)n(-c3ccccc3)c2=O)S(=O)(=O)c2ccc3c(c2)N(C(=O)C2CCC2)CC3)cc1,-5,·,·,·,·,
O=C(COC(=O)Cc1ccc(S(=O)(=O)N2CCCCC2)s1)Nc1ccc2c(c1)OCO2,-5,-6,0,0,25*,
O=C(Cn1c(Cc2ccccc2)nc2ccccc21)NCc1ccc2c(c1)OCO2,-3,0,0,0,137*,
COc1ccc(NC(=O)C(=O)NNC(=O)C(C)Oc2ccc(Cl)cc2Cl)cc1 (stereo not given),-3,-2,0,1,0,

# Screens deposited in PubChem by several laboratories.
